In assay [1] the test system is RAW-Dual. Briefly: NF-kB SEAP reporter activity, fold change vs agonist alone; cytotoxicity flag (confluency mask): not cytotoxic; higher = enhanced NF-kB activity. In outline: (§1)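 After 50 nL of library stock was delivered by pin tool to RAW-Dual macrophages (50,000 cells/well, DMEM, 384-well plates), a PRR agonist was added 1 h later and the plates were kept at 37 °C, 5% CO2. Twenty hours later, IRF was read from supernatant by QuantiLuc luminescence and NF-κB by QuantiBlue absorbance at 620 nm. Reporter activity is stated as fold change over agonist-alone wells. Wells with IncuCyte confluency under 70% of agonist controls in both mask sets were counted as cytotoxic.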

The subject of assay [2] is RAW-Dual. The experiment in a line: NF-kB SEAP reporter activity, fold change vs agonist alone; higher = enhanced NF-kB activity. In outline: as §1
The test system of assay [3] is RAW-Dual. The experiment in a line: NF-kB SEAP reporter activity, fold change vs agonist alone; cytotoxicity flag (confluency mask): cytotoxic (confluency <70% of control); higher = enhanced NF-kB activity. In outline:
as §1

The mark [4] stands for this setting: agonist: ODN 1826 (TLR9) 0.5 ug/mL.
Setting [5] is: agonist: Pam2CSK4 (TLR2/6) 0.1 ug/mL.
Where [6] appears, read: agonist: Pam3CSK4 (TLR2/1) 0.1 ug/mL.
[7] abbreviates: library stock concentration (final ~1000-fold dilution): 10 mM, cytotoxicity flag (confluency mask): not cytotoxic, agonist: Imiquimod (TLR7) […].
Where [8] appears, read: library stock concentration (final ~1000-fold dilution): 10 mM, cytotoxicity flag (confluency mask): not cytotoxic, agonist: MPLA (TLR4) […].
The mark [9] stands for this setting: library stock concentration (final ~1000-fold dilution): 10 mM, cytotoxicity flag (confluency mask): cytotoxic (confluency <70% of control), agonist: Imiquimod (TLR7) […].
The mark [10] stands for this setting: library stock concentration (final ~1000-fold dilution): 10 mM, cytotoxicity flag (confluency mask): cytotoxic (confluency <70% of control), agonist: MPLA (TLR4) […].

The structures appear in SMILES notation. ± gives the standard deviation of the averaged measurements. The full ranking holds about 2,900 compounds; the median of “NF-kB SEAP reporter activity, fold change vs agonist alone” is about 0.99, and the highest 2% start at about 2.6. This is one part of a sample in which the highest values are shown more often than they occur.

Take `CCOc1ccc(Cc2cc(C3OC(CO)C(O)C(O)C3O)ccc2Cl)cc1` (configuration not stated) (library stock concentration (final ~1000-fold dilution): 10 mM): the “NF-kB SEAP reporter activity” value with RAW-Dual [1] (agonist: LPS (TLR4) 0.1 ug/mL) was 1.04; with RAW-Dual [1] (setting [4]) it was 1.2; in the assay on RAW-Dual [1] (setting [5]), 1.01; with RAW-Dual [1] (setting [6]) it was 1.1.
On to `CCOc1ccc(Cc2cc(C3OC(CO)C(O)C(O)C3O)ccc2Cl)cc1` (configuration not stated), for which the “NF-kB SEAP reporter activity” value was 1.04 with RAW-Dual [2] (setting [7]) and 1.03 with RAW-Dual [2] (setting [8]).
As to `CCC1(O)CC2CN(CCc3c([nH]c4ccccc34)C(C(=O)OC)(c3cc4c(cc3OC)N(C)C3C(O)(C(=O)OC)C(OC(C)=O)C5(CC)C=CCN6CCC43C65)C2)C1.O=S(=O)(O)O` (configuration not stated), the “NF-kB SEAP reporter activity” value with RAW-Dual [2] (setting [9]) came to 2.51; in the assay with RAW-Dual [2] (setting [10]), 2.53.
`CCC1=CC2CN(C1)Cc1c([nH]c3ccccc13)C(C(=O)OC)(c1cc3c(cc1OC)N(C)C1C(O)(C(=O)OC)C(OC(C)=O)C4(CC)C=CCN5CCC31C54)C2` (configuration not stated) (library stock concentration (final ~1000-fold dilution): 10 mM): the “NF-kB SEAP reporter activity” value with RAW-Dual [3] (agonist: LPS (TLR4) 0.1 ug/mL) is 5.34; in the assay on RAW-Dual [3] (setting [4]), 0.35; in the assay with RAW-Dual [3] (setting [5]) it was 1.78; in the assay with RAW-Dual [3] (setting [6]), 1.95.
Turning to `CCC1=CC2CN(C1)Cc1c([nH]c3ccccc13)C(C(=O)OC)(c1cc3c(cc1OC)N(C)C1C(O)(C(=O)OC)C(OC(C)=O)C4(CC)C=CCN5CCC31C54)C2` (configuration not stated), the “NF-kB SEAP reporter activity” value came out at 2.47 with RAW-Dual [2] (setting [9]) and 2.6 in the assay on RAW-Dual [2] (setting [10]).
As to `CCC1(O)CC2CN(CCc3c([nH]c4ccccc34)C(C(=O)OC)(c3cc4c(cc3OC)N(C=O)C3C(O)(C(=O)OC)C(OC(C)=O)C5(CC)C=CCN6CCC43C65)C2)C1.O=S(=O)(O)O` (configuration not stated) (library stock concentration (final ~1000-fold dilution): 10 mM), the “NF-kB SEAP reporter activity” value was 5.34 in the assay with RAW-Dual [1] (agonist: LPS (TLR4) 0.1 ug/mL), 3.28 with RAW-Dual [1] (setting [4]), 1.99 in the assay with RAW-Dual [1] (setting [5]) and 2.22 with RAW-Dual [1] (setting [6]).
Regarding `CCC1(O)CC2CN(CCc3c([nH]c4ccccc34)C(C(=O)OC)(c3cc4c(cc3OC)N(C)C3C(O)(C(=O)OC)C(OC(C)=O)C5(CC)C=CCN6CCC43C65)C2)C1.O=S(=O)(O)O` (configuration not stated) (library stock concentration (final ~1000-fold dilution): 10 mM), the “NF-kB SEAP reporter activity” value is 5.91 with RAW-Dual [3] (agonist: LPS (TLR4) 0.1 ug/mL), 2.96 with RAW-Dual [3] (setting [4]), 1.48 in the assay with RAW-Dual [3] (setting [5]) and 1.94 in the assay with RAW-Dual [3] (setting [6]).
With `CCC1(O)CC2CN(CCc3c([nH]c4ccccc34)C(C(=O)OC)(c3cc4c(cc3OC)N(C=O)C3C(O)(C(=O)OC)C(OC(C)=O)C5(CC)C=CCN6CCC43C65)C2)C1.O=S(=O)(O)O` (configuration not stated), the results for the “NF-kB SEAP reporter activity” value in the assay with RAW-Dual [2] (setting [7]) and in the assay with RAW-Dual [2] (setting [8]) were 2.54 and 2.37, respectively.
Consider `C=CC(=O)Nc1cc(Nc2nccc(-c3cn(C)c4ccccc34)n2)c(OC)cc1N(C)CCN(C)C.CS(=O)(=O)O` (library stock concentration (final ~1000-fold dilution): 10 mM), for which the “NF-kB SEAP reporter activity” value in the assay on RAW-Dual [3] (agonist: LPS (TLR4) 0.1 ug/mL) amounted to 2.39; in the assay on RAW-Dual [3] (setting [4]), 0.214; in the assay on RAW-Dual [3] (setting [5]), 1.28; in the assay with RAW-Dual [3] (setting [6]), 0.898.
On to `C=CC(=O)Nc1cc(Nc2nccc(-c3cn(C)c4ccccc34)n2)c(OC)cc1N(C)CCN(C)C.CS(=O)(=O)O`, for which, in the assay on RAW-Dual [2] (setting [10]), the “NF-kB SEAP reporter activity” value was determined as 1.91.
Take `O=[N+]([O-])c1ccc(Nc2ccccc2-c2ccccc2)c2nonc12`: the “NF-kB SEAP reporter activity” value was determined as 0.973 in the assay with RAW-Dual [2] (setting [7]) and 1.33 in the assay with RAW-Dual [2] (setting [8]).
Turning to `O=[N+]([O-])c1ccc(Nc2ccccc2-c2ccccc2)c2nonc12` (library stock concentration (final ~1000-fold dilution): 10 mM), the “NF-kB SEAP reporter activity” value in the assay with RAW-Dual [1] (agonist: LPS (TLR4) 0.1 ug/mL) was 2.02; in the assay with RAW-Dual [1] (setting [4]), 1.02; with RAW-Dual [1] (setting [5]), 0.555; in the assay with RAW-Dual [1] (setting [6]), 0.754.
For the compound `CC(C)(C)C(=O)N1N=CCC1c1ccccc1` (configuration not stated), the results for the “NF-kB SEAP reporter activity” value in the assay with RAW-Dual [2] (setting [7]) and with RAW-Dual [2] (setting [8]) were 0.871 ± 0.094 and 1.025 ± 0.0035, respectively.
As to `CC(C)(C)C(=O)N1N=CCC1c1ccccc1` (configuration not stated) (library stock concentration (final ~1000-fold dilution): 10 mM), the “NF-kB SEAP reporter activity” value in the assay on RAW-Dual [1] (agonist: LPS (TLR4) 0.1 ug/mL) was determined as 1.02 ± 0.095; in the assay with RAW-Dual [1] (setting [4]) it was 0.9171 ± 0.0045; with RAW-Dual [1] (setting [5]) it was 0.983 ± 0.09; in the assay on RAW-Dual [1] (setting [6]), 1.3 ± 0.015.
Regarding `O=C(C=Cn1cnc(-c2cc(C(F)(F)F)cc(C(F)(F)F)c2)n1)NNc1cnccn1` (library stock concentration (final ~1000-fold dilution): 10 mM), the “NF-kB SEAP reporter activity” value with RAW-Dual [1] (agonist: LPS (TLR4) 0.1 ug/mL) was 0.255; with RAW-Dual [1] (setting [4]), 0.841; with RAW-Dual [1] (setting [5]) it was 0.42; in the assay with RAW-Dual [1] (setting [6]), 0.428.
As to `O=C(C=Cn1cnc(-c2cc(C(F)(F)F)cc(C(F)(F)F)c2)n1)NNc1cnccn1`, the “NF-kB SEAP reporter activity” value in the assay with RAW-Dual [2] (setting [7]) worked out at 1.41; in the assay with RAW-Dual [2] (setting [8]), 0.523.
Regarding `Cc1ccc(NC(=O)c2ccc(CN3CCC(N(C)C)C3)c(C(F)(F)F)c2)cc1Nc1nccc(-c2cncnc2)n1` (configuration not stated), the “NF-kB SEAP reporter activity” value in the assay with RAW-Dual [2] (setting [9]) worked out at 2.42; with RAW-Dual [2] (setting [10]), 1.36.
Turning to `Cc1ccc(NC(=O)c2ccc(CN3CCC(N(C)C)C3)c(C(F)(F)F)c2)cc1Nc1nccc(-c2cncnc2)n1` (configuration not stated) (library stock concentration (final ~1000-fold dilution): 10 mM), the “NF-kB SEAP reporter activity” value in the assay with RAW-Dual [3] (agonist: LPS (TLR4) 0.1 ug/mL) was 0.247; in the assay on RAW-Dual [3] (setting [4]), 0.833; in the assay with RAW-Dual [3] (setting [5]), 1.4; in the assay on RAW-Dual [3] (setting [6]) it was 1.16.
Regarding `Cc1nc(NC(=O)N2CCCC2C(N)=O)sc1-c1ccnc(C(C)(C)C(F)(F)F)c1` (configuration not stated), the results for the “NF-kB SEAP reporter activity” value in the assay with RAW-Dual [2] (setting [7]) and with RAW-Dual [2] (setting [8]) were 1.35 and 1.13, respectively.
For the compound `Cc1nc(NC(=O)N2CCCC2C(N)=O)sc1-c1ccnc(C(C)(C)C(F)(F)F)c1` (configuration not stated) (library stock concentration (final ~1000-fold dilution): 10 mM), the “NF-kB SEAP reporter activity” value was determined as 1.65 with RAW-Dual [1] (agonist: LPS (TLR4) 0.1 ug/mL), 1.78 in the assay on RAW-Dual [1] (setting [4]), 1.43 in the assay with RAW-Dual [1] (setting [5]) and 1.09 in the assay on RAW-Dual [1] (setting [6]).
As to `C=CC(=O)NC1CCOCC1Nc1ncc2cc(-c3c(Cl)c(OC)cc(OC)c3Cl)ccc2n1` (configuration not stated), the figures for the “NF-kB SEAP reporter activity” value in the assay on RAW-Dual [2] (setting [7]) and in the assay with RAW-Dual [2] (setting [8]) were 0.68 and 0.869, respectively.
With `C=CC(=O)N1CCN(CCCn2c(=O)c(-c3c(Cl)c(OC)cc(OC)c3Cl)cc3cnc(NC)nc32)CC1`, the figures for the “NF-kB SEAP reporter activity” value in the assay on RAW-Dual [2] (setting [7]) and with RAW-Dual [2] (setting [8]) were 0.952 and 1.23, respectively.
For `C=CC(=O)NC1CCOCC1Nc1ncc2cc(-c3c(Cl)c(OC)cc(OC)c3Cl)ccc2n1` (configuration not stated) (library stock concentration (final ~1000-fold dilution): 10 mM), the “NF-kB SEAP reporter activity” value turned out to be 0.691 with RAW-Dual [1] (agonist: LPS (TLR4) 0.1 ug/mL), 0.827 with RAW-Dual [1] (setting [4]), 0.34 in the assay with RAW-Dual [1] (setting [5]) and 0.478 in the assay with RAW-Dual [1] (setting [6]).
Regarding `C=CC(=O)Nc1cccc(C)c1Nc1ncc2cc(-c3c(Cl)c(OC)cc(OC)c3Cl)ccc2n1`, the “NF-kB SEAP reporter activity” value worked out at 1.08 in the assay with RAW-Dual [2] (library stock concentration (final ~1000-fold dilution): 2 mM, cytotoxicity flag (confluency mask): not cytotoxic, agonist: Imiquimod (TLR7) […]) and 1.2 in the assay with RAW-Dual [2] (library stock concentration (final ~1000-fold dilution): 2 mM, cytotoxicity flag (confluency mask): not cytotoxic, agonist: MPLA (TLR4) […]).
On to `C=CC(=O)Nc1cccc(C)c1Nc1ncc2cc(-c3c(Cl)c(OC)cc(OC)c3Cl)ccc2n1` (library stock concentration (final ~1000-fold dilution): 2 mM), for which the “NF-kB SEAP reporter activity” value with RAW-Dual [1] (agonist: LPS (TLR4) 0.1 ug/mL) was found to be 1.04; in the assay with RAW-Dual [1] (setting [4]) it was 1.08; in the assay with RAW-Dual [1] (setting [5]) it was 0.531; in the assay on RAW-Dual [1] (setting [6]), 0.89.
As to `C=CC(=O)N1CCN(CCCn2c(=O)c(-c3c(Cl)c(OC)cc(OC)c3Cl)cc3cnc(NC)nc32)CC1` (library stock concentration (final ~1000-fold dilution): 10 mM), the “NF-kB SEAP reporter activity” value in the assay on RAW-Dual [1] (agonist: LPS (TLR4) 0.1 ug/mL) stood at 3.2; in the assay on RAW-Dual [1] (setting [4]) it was 1.05; in the assay with RAW-Dual [1] (setting [5]), 0.933; with RAW-Dual [1] (setting [6]), 1.15.
